This is a sample that favours compounds with a hit; in the whole collection about 12% have one here.
SARS PLpro yeast: inhibitors of SARS-CoV papain-like protease in yeast; 330,000 compounds, 0.19% hits; S. cerevisiae expressing SARS-CoV PLpro, growth rescue; Potency, µM (series often up to 32.9 µM), inactives show top-dose activity, positive = growth rescue, actives largely listed as activators; calls by dose curve; note: 0% is about no effect; nearly all actives have a fitted effect of over 55% in size
Pf growth 96h: P. falciparum growth inhibition at 96 hours. P. falciparum luciferase reporter growth, 96 h. Potency, µM (doses to about 28.7 µM), for the others: top-dose activity change, negative = inhibition, actives largely listed as inhibitors. 320,000 compounds, 6.9% hits; note: % is set by controls: 0 for no effect and ±100 for the full control effect
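96 h incubation, 37 C, 5% CO2, of luciferase-reporter P. falciparum-infected RBCs (2% hematocrit, 0.05% parasitemia final) with test compounds; endpoint luminescence.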
Pf growth 48h: inhibits P. falciparum growth in the first generation, 48 h; P. falciparum luciferase growth in erythrocytes, 48 h; Potency, µM (doses to about 28.7 µM), without a hit: at the top dose activity change, negative = inhibition, hits mostly inhibitors; 310,000 compounds, 5.9% hits; note: % is set by controls: 0 for no effect and ±100 for the full control effect
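Firefly luciferase activity from engineered P. falciparum reports growth; inhibitors lower the luminescent signal. Cultures contained 2% hematocrit erythrocytes at 0.1% final parasitemia.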
Sm TGR inh: S. mansoni TGR enzyme inhibition | purified TGR, DTNB reduction, TNB absorbance 405 nm | 360,000 compounds, 3% hits | Q962Y6 | Potency, µM (titrated, usually from 114 µM), for inactives: at the highest dose activity change, negative = inhibition, usual class: inhibitors | AID 485364; note: % is set by controls: 0 for no effect and ±100 for the full control effect; nearly all actives have a fitted effect of over 60% in size
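TGR 20 nM + NADPH 100 uM (dispensed conc.), cpd preinc 15 min RT; start with NADPH (500 uM addition) then DTNB (15 mM addition). Kinetic TNB absorbance, 405 nm filter. Four-parameter Hill fit across titration.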
AmpC detergent: inhibitors of E. coli AmpC beta-lactamase with detergent. AmpC hydrolysis of nitrocefin, absorbance 480 nm, 0.01% Triton. Potency, µM (titrated, usually from 114 µM), for the others: at the top dose activity change, negative = inhibition, actives largely listed as inhibitors. AID 485294. 370,000 compounds, 0.041% hits;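 note: 0% = no-compound wells and -100% = no-enzyme wells; nearly all actives have a fitted effect of over 25% in size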
Target sequence (P00811 whole entry, looked up): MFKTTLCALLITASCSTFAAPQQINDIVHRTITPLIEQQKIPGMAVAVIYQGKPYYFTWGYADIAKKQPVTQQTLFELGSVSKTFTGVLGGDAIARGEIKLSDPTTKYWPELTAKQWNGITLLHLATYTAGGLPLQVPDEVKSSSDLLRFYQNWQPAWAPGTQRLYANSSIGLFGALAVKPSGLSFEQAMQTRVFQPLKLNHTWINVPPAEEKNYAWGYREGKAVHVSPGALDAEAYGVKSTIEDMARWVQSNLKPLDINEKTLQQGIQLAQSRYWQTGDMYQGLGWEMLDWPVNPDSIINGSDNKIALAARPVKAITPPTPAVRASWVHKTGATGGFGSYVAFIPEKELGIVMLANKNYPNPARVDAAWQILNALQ
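AmpC (5.3 nM in the dispensed reagent) in 20 mM phosphate pH 7.0 with 0.01% (detergent screen) or 0.0001% Triton X-100 was preincubated with compounds for 15 min at room temperature. Nitrocefin was then added from an 800 uM solution, and hydrolysis was followed at 480 nm.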
AmpC no deterg: inhibitors of E. coli AmpC beta-lactamase without detergent; 330,000 compounds, 0.52% hits; AmpC nitrocefin hydrolysis, absorbance 480 nm, 0.0001% Triton; P00811; AID 485341; Potency, µM (doses to about 57.1 µM), inactives show top-dose activity change, negative = inhibition, actives largely listed as inhibitors;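 note: plate controls were no compound for no effect and no enzyme for full effect; nearly all actives have a fitted effect of over 20% in size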
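AmpC (5.3 nM in the dispensed reagent) in 20 mM phosphate pH 7.0 with 0.01% (detergent screen) or 0.0001% Triton X-100 was preincubated with compounds for 15 min at room temperature. Nitrocefin was then added from an 800 uM solution, and hydrolysis was followed at 480 nm.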
* = called active by the depositor; [ ] = dose if it differs, or a comment. Unless noted, calls come from the whole dose curve; as a rule, active = well fitted curve in the direction sought with a large enough effect; inconclusive = small, poorly fitted or top-dose-only effect, or another doubt; inactive = no such curve, though single readings can be large; an effect the other way counts as inactive or inconclusive. Potency is the fitted concentration of half-maximal effect.

CCc1ccc(S(=O)(=O)ON2C(=O)c3ccccc3C2=O)cc1 was read as SARS PLpro yeast 0%, Pf growth 96h 357%, Pf growth 48h 11%, Sm TGR inh 1.4µM*, AmpC detergent 35µM* and AmpC no deterg -5%[2.29 µM].
Screening COc1ccccc1N(C)S(=O)(=O)c1ccc(C(=O)Nc2nccs2)cc1 returned SARS PLpro yeast 1%, Pf growth 96h inconclusive, Pf growth 48h 15µM*, Sm TGR inh 0%, AmpC detergent 0% and AmpC no deterg -31%.
`C/C(=N/NC(=O)CNC(=O)CCc1ccccc1)c1ccc(Cl)c(Cl)c1` gave SARS PLpro yeast 0%, Pf growth 96h 72%, Pf growth 48h 49%, Sm TGR inh -18%, AmpC detergent 2% and AmpC no deterg 12%.
Screening CCOC(=O)Nc1ccc2c(c1)N(C(=O)CCN(CC)CC)c1ccccc1CC2 returned SARS PLpro yeast 5%, Pf growth 96h 84%, Pf growth 48h inconclusive, Sm TGR inh -9%, AmpC detergent inconclusive and AmpC no deterg 30%.
`CC1CC(C)C[N+](=C2C=C(N3CCCC3)CC(C)(C)C2)C1` (stereo not drawn) gave SARS PLpro yeast 0%, Pf growth 96h inconclusive, Pf growth 48h 0.37µM*, Sm TGR inh -2%, AmpC detergent -10% and AmpC no deterg -6%[11.4 µM].
For Cc1ccc(NC(=O)c2cccc(S(=O)(=O)N(C)C3CCCCC3)c2)nc1 the results were SARS PLpro yeast -13%, Pf growth 96h 9.3µM*, Pf growth 48h 5.2µM*, Sm TGR inh 4%, AmpC detergent inconclusive and AmpC no deterg inconclusive.
For Cc1ccc(Oc2ccc(NC(=O)c3ccco3)cc2)cc1 the results were SARS PLpro yeast -28%, Pf growth 96h -2%, Pf growth 48h 0.93µM*, Sm TGR inh -5%, AmpC detergent -12% and AmpC no deterg -2%.
COc1ccccc1CNC(=O)CSc1nc(=O)[nH]c2c1CCC2 was read as Sm TGR inh 10% and AmpC detergent 3%.
For Cn1nnc(NC(=O)c2ccc(C(C)(C)C)cc2)n1 the results were SARS PLpro yeast -13%, Pf growth 96h 0%, Pf growth 48h 9.3µM*, Sm TGR inh -4%, AmpC detergent -14% and AmpC no deterg -1%.
For CCOC(=O)c1[nH]c2ccc(OC)cc2c1NC(=O)CN1CCc2ccccc2C1 the results were SARS PLpro yeast -13%, Pf growth 96h 12µM*, Pf growth 48h inconclusive, Sm TGR inh -6%, AmpC detergent inconclusive and AmpC no deterg 40%.
Cc1c(C(=O)Nc2ccccn2)sc2nc3n(c(=O)c12)CCC3 was read as SARS PLpro yeast -3%, Pf growth 96h 244%, Pf growth 48h 199%, Sm TGR inh -5%, AmpC detergent -1% and AmpC no deterg -14%.
Screening Cc1c(C(=O)OCCOC(C)C)[nH]c2c1C(=O)CC(c1ccco1)C2 (stereo not drawn) returned SARS PLpro yeast -14%, Pf growth 96h inconclusive, Pf growth 48h inconclusive, Sm TGR inh inconclusive, AmpC detergent -4% and AmpC no deterg -46%.
Screening O=C(Nc1nncs1)c1cc(-c2ccco2)nc2ccccc12 returned SARS PLpro yeast 6% and AmpC no deterg -22%.
For CCOc1ccc2[nH]cc(C(=O)O)c(=O)c2c1 the results were SARS PLpro yeast -1%, Pf growth 48h 8%, Sm TGR inh -12%, AmpC detergent 3% and AmpC no deterg -23%.
`COc1ccc(C(CC(=O)Nc2ccc(C)cn2)N2Cc3ccccc3C2=O)cc1OC` (stereo not drawn) gave Sm TGR inh 4% and AmpC detergent 11%.
Nc1ccc2c(c1)nc(Cc1ccccc1)n2CCO was read as SARS PLpro yeast -1%, Pf growth 96h -2%, Pf growth 48h 16%, Sm TGR inh 0%, AmpC detergent 8% and AmpC no deterg -14%.
Screening S=C(Nc1ccc(Cl)cc1)NC1CC2CCCC(C1)N2C1CCCC1 (stereo not drawn) returned SARS PLpro yeast 3%, Pf growth 96h 12µM*, Pf growth 48h 10µM*, Sm TGR inh -22%, AmpC detergent -2% and AmpC no deterg -27%.
For COc1ccccc1CNCC(=O)Nc1cc(S(=O)(=O)N2CCCCC2)ccc1C the results were SARS PLpro yeast 1% and AmpC no deterg 81%.
`CCC(C)NC(=O)Cn1c(=O)ccc2cc(S(=O)(=O)N3CCCC3)ccc21` (stereo not drawn) gave Sm TGR inh -1% and AmpC detergent -7%.
O=C(NCc1ccccn1)C(=O)N/N=C/c1ccc2c(c1)OCO2 was read as SARS PLpro yeast 0%, Pf growth 96h 4.7µM*, Pf growth 48h 20%, Sm TGR inh 5%, AmpC detergent 6% and AmpC no deterg -15%.
`O=C(Nc1nnc(SCCC2OCCO2)s1)C1CC(=O)N(c2ccccc2)C1` (stereo not drawn) gave SARS PLpro yeast -2%, Pf growth 96h inconclusive, Pf growth 48h -14%, Sm TGR inh -34%, AmpC detergent 5% and AmpC no deterg 5%.
`CC1(C)CC(NC(=O)C2CCC(=O)N(C3CC3)C2)CC(C)(C)C1` (stereo not drawn) gave SARS PLpro yeast 1%, Pf growth 96h 8.3µM*, Pf growth 48h 8%, Sm TGR inh 1%, AmpC detergent 0% and AmpC no deterg 23%.
`CCOC(=O)c1ccc(NC(=S)N(CCCN2CCCC2)Cc2cccs2)cc1` gave SARS PLpro yeast 4%, Pf growth 96h inconclusive, Pf growth 48h 0%, Sm TGR inh 21%, AmpC detergent inconclusive and AmpC no deterg -10%.
`CCCCNC1c2ccccc2C(=O)N1Cc1ccccc1` (stereo not drawn) gave SARS PLpro yeast inconclusive, Pf growth 96h inconclusive, Pf growth 48h 8%, Sm TGR inh -1%, AmpC detergent 0% and AmpC no deterg -12%.
Screening CCOc1cc2c3c(c1)C1(C(=O)N3C(C)(C)CC2C)C(C#N)=C(N)N2C(=C1C#N)Nc1ccccc12 (stereo not drawn) returned SARS PLpro yeast -11%, Pf growth 96h inconclusive, Pf growth 48h 3.3µM*, Sm TGR inh -2%, AmpC detergent 1% and AmpC no deterg 13µM*.
O=C(C[C@H]1C(=O)N(Cc2ccccc2)C[C@@H]1Cc1ccccc1)Nc1ccccc1 was read as SARS PLpro yeast -2%, Pf growth 96h 13µM*, Pf growth 48h 0%, Sm TGR inh 6%, AmpC detergent 10% and AmpC no deterg 27%.

Screens as filed in PubChem BioAssay.
